This is an account of results in PubChem BioAssay (Tox21).

Structures are written as SMILES. Results filed as inconclusive are left out. The source made the active and inactive calls. Unless noted, calls come from the whole dose curve; as a rule, active = well fitted curve in the direction sought with a large enough effect in the repeat runs; inconclusive = weak or mixed curves; inactive = no such curve, though single readings can be large; an effect the other way counts as inactive or inconclusive.

The target of assay [1] is Progesterone receptor (Homo sapiens) (UniProt P06401). Put plainly: qHTS assay to identify small molecule agonists of the progesterone receptor (PR) signaling pathway (AID 1346784; calls by dose curve; note: nearly all actives have a fitted effect of over 30% in size). In short, it runs like this:
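Using charcoal-stripped serum (2%) to limit endogenous steroids, PR-UAS-bla HEK 293T cells received compounds for 16 hr at 37C after 6 hr plating; beta-lactamase FRET fluorescence was recorded following 2 hr substrate loading at room temperature.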

For assay [2] the target is unchanged. Put plainly: qHTS assay to identify small molecule antagonists of the progesterone receptor (PR) signaling pathway (AID 1346795; active = well fitted inhibition curve with a large enough effect in the signal ratio in the repeat runs, not every such curve was filed as active; the % refers to the signal ratio; note: potency is the fitted concentration of half-maximal effect). In short, it runs like this: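 Inhibition of R5020-induced (1 nM final) beta-lactamase reporter signal in PR-UAS-bla HEK293T cells was scored by FRET fluorescence after overnight (16 hr) compound treatment.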
A general note: Quantitative high-throughput screening tests each substance at several concentrations.

Assay [3] can be described thus: qHTS assay to identify small molecule antagonists of the progesterone receptor (PR) signaling pathway - cell viability counter screen (AID 1346798). Note: series mostly up to about 92 µM; nearly all actives have a fitted effect of over 50% in size. In short, it runs like this: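 ATP content as viability readout: CellTiter-Glo luminescence, 30 min room temperature, in PR-UAS-bla HEK293T cells after 16 hr compound/R5020 treatment at 37C and 5% CO2.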
The nature of assay [4]: qHTS assay to identify small molecule agonists of the progesterone receptor (PR) signaling pathway - cell viability counter screen (AID 1346799; calls by dose curve; note: nearly all actives have a fitted effect of over 45% in size). In short, it runs like this: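 Cytotoxicity in PR-bla HEK293T cells: 16 h compound, 37C; CellTiter-Glo added post-FRET read; luminescence after 30 min RT.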
Assay [5] is described as follows: qHTS assay to identify small molecule antagonists of the TGF-beta/Smad signaling pathway - cell viability counter screen (AID 1346824). Note: nearly all actives have a fitted effect of over 50% in size. The method in brief:
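Cytotoxicity counter-screen run in the same wells as the beta-lactamase Smad reporter read: CellTiter-Glo luminescence after 30 min at room temperature. HEK 293T SBE-bla cells had 5 hr compound exposure at 37 C with TGF-beta1 (0.25 ng/mL stock).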

Assay [6] is described as follows: qHTS assay to identify small molecule agonists of the TGF-beta/Smad signaling pathway - cell viability counter screen (AID 1346829). Note: top concentration of the series differs between compounds; nearly all actives have a fitted effect of over 45% in size. In short, it runs like this:
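Cytotoxicity counter screen: CellTiter-Glo luminescence (30 min, room temperature) measured in the SBE-bla HEK 293T reporter wells after 5 hr compound treatment at 37 C and the 2 hr substrate step.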

Assay [7] can be described thus: qHTS assay to identify small molecule agonists of the TGF-beta/Smad signaling pathway (AID 1346859; active = well fitted activation curve with a large enough effect in the signal ratio in the repeat runs, not every such curve was filed as active; the % refers to the signal ratio; note: series mostly up to about 77 µM). The method in brief:
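Stable Smad binding element-beta-lactamase HEK 293T cells; 5 hr compound exposure at 37 C under 5% CO2; 2 hr room-temperature substrate step; fluorescence excited at 405 nm, collected at 460 nm and 530 nm.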

Assay [8] addresses Thyrotropin-releasing hormone receptor (Homo sapiens) (UniProt P34981). Put plainly: qHTS assay to identify small molecule antagonists of the thyrotropin-releasing hormone receptor (TRHR) signaling pathway (AID 1346877; active = well fitted inhibition curve with a large enough effect in the repeat runs, not every such curve was filed as active; note: series mostly up to about 51 µM). In short, it runs like this: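 Screening used HEK293 cells engineered with TRHR, with a brief 5 min room-temperature compound exposure preceding addition of TRH to 1 nM. The read-out was kinetic calcium-dye fluorescence, concentration-response from 15 doses in triplicate.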

Assay [9] has the same target. In words: qHTS assay to identify small molecule agonists of the thyrotropin-releasing hormone receptor (TRHR) signaling pathway (AID 1346891; calls by dose curve;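 note: HEK293 cells expressing TRHR with calcium dye readout; series mostly up to about 58 µM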). The method in brief: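 In 1536-format, 1500 TRHR-Hek293 cells per well grew 18 h, took up calcium dye for 2 h at 37 °C, received compound, and were read kinetically; 15-point titrations, triplicates.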
The nature of assay [10]: Human pregnane X receptor (PXR) small molecule agonists, qHTS cell viability counter screen (AID 1346977). Note: nearly all actives have a fitted effect of over 50% in size. The method in brief: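 Readout is CellTiter-Fluor fluorescence from PXR-Luc HepG2 cells. Plated cells rested 5hr, then were treated with compounds for 24hr at 37C and 5% CO2, with reagent present during the last hour.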

Progesterone receptor (Homo sapiens), sequence (P06401 whole entry, looked up): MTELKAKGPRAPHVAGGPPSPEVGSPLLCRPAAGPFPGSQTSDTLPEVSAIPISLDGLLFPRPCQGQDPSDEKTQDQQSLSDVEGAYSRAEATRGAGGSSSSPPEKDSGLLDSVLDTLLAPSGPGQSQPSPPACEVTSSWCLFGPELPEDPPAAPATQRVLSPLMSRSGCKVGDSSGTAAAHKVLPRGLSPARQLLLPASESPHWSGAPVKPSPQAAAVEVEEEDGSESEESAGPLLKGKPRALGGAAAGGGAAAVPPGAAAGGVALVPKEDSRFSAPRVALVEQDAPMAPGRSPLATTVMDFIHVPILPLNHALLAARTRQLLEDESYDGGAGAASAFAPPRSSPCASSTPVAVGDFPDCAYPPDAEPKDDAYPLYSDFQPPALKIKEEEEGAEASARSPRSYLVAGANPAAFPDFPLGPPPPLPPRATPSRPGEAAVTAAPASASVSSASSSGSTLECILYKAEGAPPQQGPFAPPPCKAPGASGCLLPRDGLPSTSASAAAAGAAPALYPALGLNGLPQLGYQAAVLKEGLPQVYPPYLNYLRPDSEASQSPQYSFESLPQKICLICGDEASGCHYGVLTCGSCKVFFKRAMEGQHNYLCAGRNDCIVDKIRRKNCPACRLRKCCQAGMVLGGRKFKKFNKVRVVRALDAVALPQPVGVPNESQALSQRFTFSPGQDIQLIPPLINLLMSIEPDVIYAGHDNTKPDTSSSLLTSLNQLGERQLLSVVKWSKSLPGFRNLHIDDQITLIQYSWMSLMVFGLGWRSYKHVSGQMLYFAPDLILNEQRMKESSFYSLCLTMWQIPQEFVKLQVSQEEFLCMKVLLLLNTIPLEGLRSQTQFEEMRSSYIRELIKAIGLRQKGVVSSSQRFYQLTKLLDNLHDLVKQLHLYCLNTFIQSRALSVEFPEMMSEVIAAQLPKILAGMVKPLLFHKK
Thyrotropin-releasing hormone receptor (Homo sapiens), sequence (P34981 whole entry, looked up): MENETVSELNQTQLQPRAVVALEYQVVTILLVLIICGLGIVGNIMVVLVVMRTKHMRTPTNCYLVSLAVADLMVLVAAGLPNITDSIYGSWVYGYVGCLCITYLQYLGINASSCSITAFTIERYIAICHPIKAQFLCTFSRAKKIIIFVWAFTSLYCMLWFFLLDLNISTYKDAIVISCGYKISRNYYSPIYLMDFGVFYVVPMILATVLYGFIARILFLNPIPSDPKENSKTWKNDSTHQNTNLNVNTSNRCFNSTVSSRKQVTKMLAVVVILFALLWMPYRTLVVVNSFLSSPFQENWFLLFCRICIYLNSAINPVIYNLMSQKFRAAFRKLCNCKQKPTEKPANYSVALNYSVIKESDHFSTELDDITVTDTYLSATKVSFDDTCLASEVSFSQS

As to `Cc1cc(=O)[nH]o1`, the Potency result in assay [1], in assay [2], in assay [3], in assay [4], in assay [5] and in [6] was “inactive” each time. The Potency entry in assay [8], in assay [9] and in assay [10] was “inactive” each time. Besides, the result in assay [7] was inactive.

With `Cl/C=C\C[N+]12CN3CN(CN(C3)C1)C2`, the Potency entry in [1], in [2], in [3], in assay [4], in assay [5] and in assay [6] was “inactive” in each case. Further, the Potency entry in assay [8], in assay [9] and in [10] was “inactive” each time. In assay [7], the call was inactive.

Turning to `C=C(C#N)CCC#N`, the Potency entry in assay [1], in assay [2], in assay [3], in assay [4], in assay [5] and in assay [6] was “inactive” each time. Also, the Potency entry in assay [8], in [9] and in assay [10] was “inactive” each time. For the same compound, in assay [7], the result was inactive.

Consider `ClP(Cl)(Cl)(Cl)Cl`, for which the Potency result in [1], in assay [2], in assay [3], in assay [4], in assay [5] and in assay [6] was “inactive” each time. The Potency entry in assay [8], in assay [9] and in assay [10] was “inactive” each time. In [7], the result was inactive.

Consider `O=C(CCl)c1ccc(Cl)cc1Cl`, for which the Potency entry in assay [1], in assay [2], in assay [3], in [4], in assay [5] and in [6] was “inactive” in each case. The Potency entry in assay [8], in assay [9] and in [10] was “inactive” each time. Also, the result in [7] was inactive.

As for `[O-][Cl+]O`, the Potency entry in assay [1], in assay [2], in assay [3], in assay [4], in assay [5] and in assay [6] was “inactive” throughout. Moreover, the Potency result in assay [8] and in [9] was “inactive” each time. In addition, the result in [7] was inactive.

As to `CC(=O)C(C)(C)C`, the Potency result in assay [1], in assay [2], in [3], in [4], in assay [5] and in assay [6] was “inactive” in each case. Besides, the Potency result in assay [8], in assay [9] and in assay [10] was “inactive” each time. Besides, the outcome in assay [7] was inactive.

Take `CCCCCCCCCCOC(=O)c1ccccc1C(=O)OCCCCCCCCCC`: the Potency entry in assay [1], in assay [2], in assay [3], in assay [4], in [5] and in [6] was “inactive” in each case. The Potency result in [8], in [9] and in assay [10] was “inactive” throughout. Further, the outcome in [7] was inactive.

With `N#Cc1ccc(Cl)cc1`, the Potency result in assay [1], in assay [2], in assay [3], in assay [4], in [5] and in assay [6] was “inactive” throughout. In addition, the Potency result in assay [8], in [9] and in [10] was “inactive” each time. In addition, the result in assay [7] was inactive.

Turning to `c1ccc(C2CC2)c(OCC2=NCCN2)c1`, the Potency result in assay [1], in [2], in assay [3], in assay [4], in assay [5] and in assay [6] was “inactive” throughout. The Potency entry in assay [8], in assay [9] and in [10] was “inactive” throughout. The compound was classed as inactive in assay [7].

As for `O=C(C(Cl)(Cl)Cl)C(Cl)(Cl)Cl`, the Potency entry in assay [1], in assay [2], in assay [3], in [4], in [5] and in assay [6] was “inactive” each time. For the same compound, the Potency result in [8], in [9] and in assay [10] was “inactive” in each case. Further, in assay [7], the result was inactive.

`CCCCCCC#N`: the Potency result in [1], in assay [2], in assay [3], in [4], in assay [5] and in assay [6] was “inactive” in each case. In addition, the Potency result in [8], in assay [9] and in assay [10] was “inactive” each time. Further, the call in assay [7] was inactive.

`O=C(CBr)Nc1ccc(Cl)cc1C(=O)c1ccccc1F`: the Potency entry in assay [1], in [3], in assay [4], in [5], in [6] and in assay [8] was “inactive” each time. In addition, the Potency result in assay [9] and in [10] was “inactive” in each case. Moreover, the Potency in [2] was 21.1 µM (active). Further, the result in assay [7] was inactive.

As for `[CH3][Sn]([CH3])([Cl])[Cl]`, the Potency result in [1], in assay [2], in assay [3], in assay [4], in assay [5] and in assay [6] was “inactive” throughout. In addition, the Potency result in [8], in [9] and in [10] was “inactive” each time. Further, in assay [7], the outcome was inactive.

Regarding `CC(=O)[C@H]1CC[C@H]2[C@@H]3CC[C@H]4C[C@](C)(O)CC[C@]4(C)[C@H]3CC[C@]12C`, the Potency entry in [1], in assay [2], in assay [3], in [4], in assay [5] and in assay [6] was “inactive” throughout. Moreover, the Potency result in assay [8], in assay [9] and in assay [10] was “inactive” each time. Also, in [7], the compound was called inactive.

`C[N+](C)(C)CCCl`: the Potency entry in assay [1], in assay [2], in [3], in [4], in assay [5] and in assay [6] was “inactive” in each case. The Potency entry in assay [8], in [9] and in assay [10] was “inactive” throughout. The compound was called inactive in assay [7].

In the case of `Cl/C=C\Cl`, the Potency entry in assay [1], in assay [2], in [3], in assay [4], in assay [5] and in assay [6] was “inactive” in each case. The Potency entry in assay [8], in assay [9] and in [10] was “inactive” throughout. The call in assay [7] was inactive.

Consider `C[C@@H]1CC[C@H]2[C@@H](C)C(=O)O[C@@H]3O[C@@]4(C)CC[C@@H]1[C@]32OO4`, for which the Potency entry in assay [1], in [2], in assay [3], in assay [4], in assay [5] and in assay [6] was “inactive” in each case. Also, the Potency result in assay [8], in assay [9] and in [10] was “inactive” in each case. Further, the compound was called inactive in assay [7].

Regarding `Nc1nc(=S)[nH][nH]1`, the Potency entry in [1], in assay [2], in assay [3], in [4], in assay [5] and in assay [6] was “inactive” in each case. Also, the Potency result in assay [8], in assay [9] and in [10] was “inactive” each time. The outcome in assay [7] was inactive.

Turning to `NCCCNCCCN`, the Potency entry in assay [1], in assay [2], in [3], in assay [4], in assay [5] and in assay [6] was “inactive” throughout. The Potency entry in assay [8], in assay [9] and in assay [10] was “inactive” each time. Besides, in assay [7], the compound was classed as inactive.

As to `CCC(Cl)CCl` (centres undefined), the Potency entry in assay [1], in assay [2], in assay [3], in [4], in [5] and in [6] was “inactive” in each case. For the same compound, the Potency entry in [8], in [9] and in assay [10] was “inactive” throughout. Further, the call in assay [7] was inactive.

For the compound `C=CCCl`, the Potency entry in assay [1], in [2], in [3], in assay [4], in assay [5] and in assay [6] was “inactive” throughout. Besides, the Potency entry in [8], in [9] and in assay [10] was “inactive” in each case. Further, the compound was classed as inactive in assay [7].

Turning to `ClC=C(Cl)Cl`, the Potency entry in [1], in [2], in [3], in [4], in [5] and in assay [6] was “inactive” throughout. For the same compound, the Potency entry in assay [8], in [9] and in assay [10] was “inactive” each time. In addition, the outcome in [7] was inactive.

Consider `CC(Cl)Cl`, for which the Potency result in assay [1], in [2], in assay [3], in [4], in assay [5] and in assay [6] was “inactive” each time. For the same compound, the Potency entry in assay [8], in assay [9] and in assay [10] was “inactive” in each case. Also, the call in assay [7] was inactive.

Consider `Cn1cc[n+](C)c1` (tested in a mixture with another compound), for which the Potency entry in [1], in assay [2], in assay [3], in [4], in assay [5] and in assay [6] was “inactive” throughout. Also, the Potency result in assay [8], in [9] and in assay [10] was “inactive” each time. For the same compound, in [7], the compound was classed as inactive.
